Our source for the outcome and AC50 values is PubChem BioAssay (EPA / NIEHS).

Assay [1] in a line: CCTE_Mundy_HCI_Cortical_NOG_NeuriteCount: CCTE's Neurite Outgrowth Assay in rat cortical cells for Neurite Count, Mundy Lab (AID 2284212).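 Note: cells fixed about two days after chemical exposure began.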 The essentials:
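Rat cortical primary cells; compound added 2 h post-plating, 1/10 dilution of working solution. Anti-betaIII-tubulin/AF488 ICC; ArrayScan neurite count vs DMSO.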

The nature of assay [2]: CCTE_Mundy_HCI_Cortical_NOG_NeuriteLength: CCTE's Neurite Outgrowth Assay in rat cortical cells for Neurite Length, Mundy Lab (AID 2284213). The procedure, abridged: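 First, rat primary cortical cells were plated and, 2 h later, given test chemical as a 1/10 dilution. Finally, βIII-tubulin immunostaining enabled automated imaging of neurite length.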
The nature of assay [3]: CCTE_Mundy_HCI_Cortical_Synap_Neur_Matur_NeuriteLength: CCTE's Synaptogenesis and Neurite Maturation Assay in rat cortical cells for Neurite Length, Mundy Lab (AID 2284214). The method, then:
CCTE_Mundy_HCI_Cortical_Synap&Neurite_Matur is a multiplexed, cell-based-readout assay that uses rat primary cortical cells with measurements taken at 288.33 hours after chemical dosing in a microplate: 96-well plate.CCTE_Mundy_HCI_Cortical_Synap_Neur_Matur_NeuriteLength is one of eight components of the CCTE_Mundy_HCI_Cortical_Synap&Neurite_Matur assay. It measures synaptogenesis and neurite maturation related to neurite length using High Content Imaging of fluorescently labelled markers.[…] Using a type of morphology reporter, loss -of-signal activity can be used to understand developmental effects.
Cells are plated onto 96 well plates and allowed 2 hr for attachment to the substrate. At days in vitro (DIV) 5, Cytosine Arabinoside (AraC) is added to arrest glial cell growth. Chemicals are dosed and a media change is performed at DIV 7 of differentiation and is continued through DIV 12 when the experiment is terminated. Cells are fixed with […] and Hoechst Dye. Cells are stained using Millipore Mouse anti-MAP2MAB3418 (1:800) and Millipore Rabbit anti-Synaptophysinsc-1750 (1:250) primary antibodies and Alexa Fluor-488 goat anti-mouse and AlexaFluor-546 goat anti-rabbit secondary antibodies to label neuronal cell nuclei, synapses and neurites. A Cellomics ArrayScan VTi HCS Reader is used for automated image acquisition and analysis of neurite outgrowth.

The nature of assay [4]: CCTE_Mundy_HCI_Cortical_Synap_Neur_Matur_NeuriteSpotCountPerNeuron: CCTE's Synaptogenesis and Neurite Maturation Assay in rat cortical cells for Neurite Spot Count per Neuron Count, Mundy Lab (AID 2284215). The procedure, abridged:
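Developing rat cortical neurons, with glia suppressed by AraC, are exposed to chemicals from DIV 7 to DIV 12. Automated fluorescence imaging of MAP2-labelled neurites and synaptophysin puncta yields a count per neuron, normalised against DMSO wells.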

The nature of assay [5]: CCTE_Mundy_HCI_Cortical_Synap_Neur_Matur_SynapseCount: CCTE's Synaptogenesis and Neurite Maturation Assay in rat cortical cells for Synapse Count, Mundy Lab (AID 2284218). The procedure, abridged: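 Cells were plated, allowed 2 hr to attach, treated with AraC at DIV 5, then exposed to chemicals from DIV 7 until DIV 12. After fixation and MAP2/synaptophysin immunolabelling, synapses per neuron were quantified by automated imaging against DMSO.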

The nature of assay [6]: CCTE_Mundy_HCI_Cortical_Synap_Neur_Matur_NeuriteCount: CCTE's Synaptogenesis and Neurite Maturation Assay in rat cortical cells for Neurite Count, Mundy Lab (AID 2284222).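 Note: exposure from day 7 to day 12 in vitro with readout at day 12.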 The procedure, abridged:
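In this multiplexed morphology readout, rat primary cortical neurons are fixed at DIV 12 following dosing at DIV 7 and stained for MAP2, synaptophysin and nuclei. High-content image analysis yields neurite count.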

The nature of assay [7]: CCTE_Mundy_HCI_Cortical_Synap_Neur_Matur_CellBodySpotCount: CCTE's Synaptogenesis and Neurite Maturation Assay in rat cortical cells for Cell Body Spot Count, Mundy Lab (AID 2284223). The procedure, abridged:
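Chemicals were applied to AraC-treated rat primary cortical cells at DIV 7 and measured at DIV 12. Fixed cells were labelled for MAP2, synaptophysin and nuclei, and high-content imaging gave cell body synaptophysin spot counts per neuron relative to DMSO.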

Assay [8] in a line: CCTE_Mundy_HCI_hNP1_Pro_ResponderAvgInten: CCTE's Proliferation Assay in human neuroprogenitor cells, Mundy Lab (AID 2284224; active = hit-call score of the fitted dose curve at least 0.9, where 1 is the maximum;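 note: human neural progenitor cells hNP1 derived from WA09 embryonic stem cells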). The essentials:
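Proliferation was scored as BrdU labelling intensity in human neural progenitors derived from WA09 embryonic cells, measured 26.25 hours after chemical dosing. Activity was fitted relative to DMSO.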

Assay [9] in a line: TAMU_PeakParms_SingleDonor1434_Chronotropy: Texas A&M University (TAMU) 1.5-hr Human Induced Pluripotent Stem Cell (iPSC)-derived Cardiomyocytes Calcium (Ca+2) Flux Assay for Cardiotoxicity: Chronotropy (changes in peak frequency) (AID 2284217). Conditions: actives raise or lower the signal. The essentials:
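Using fluorescent Ca2+ flux, average beats per second are measured in human iPSC-derived cardiomyocytes treated 90 min (0.5% DMSO vehicle, 0.2–100 uM). Non-beating data points are removed; activity is modeled in both directions relative to DMSO controls.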

Inconclusive results are not listed. Calls of active or inactive are those of the source. Rule for the calls, unless noted: active = hit-call score of the fitted dose curve at least 0.9, where 1 is the maximum; inactive = score below 0.9.

`N#Cc1ccc(CC(=NNC(=O)Nc2ccc(OC(F)(F)F)cc2)c2cccc(C(F)(F)F)c2)cc1`: the outcome in assay [1], in assay [2], in assay [3], in assay [4], in assay [5] and in [6] was inactive. For the same compound, the outcome in assay [7] and in [8] was inactive.

Turning to `CN(C)C(=N)N=C(N)N`, the result in [1], in assay [2], in [4], in assay [5], in assay [6] and in assay [7] was inactive. In addition, in assay [3], the AC50 is 18.1 µM (active).

Regarding `c1ccc2c(c1)c1cccc3ccc4cccc2c4c31`, in assay [9], the AC50 was 9.92 µM (active).
